Screening results as filed in PubChem.
CD40 NFkB inh: CD40 pathway inhibition in BL2 cells; BL2 NF-kB luciferase reporter, CD40L-induced, 4 h; 83,000 compounds, 0.94% hits; inhibition, % at 10 µM;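 active = mean inhibition of at least 50% with a set share of replicates also reaching that level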;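 note: 0% = neutral control wells and 100% = IKK inhibitor VII at 50 µM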
* marks the source's active call; other numbers are inactive results; ! = not active in a repeat; [ ] = remark or other dose. This excerpt belongs to a sample that is enriched for hits.

Screening CCOC(=O)C1=C(C)NC(C)=C(C(=O)OC)C1c1cccc([N+](=O)[O-])c1 (stereo unspecified) returned CD40 NFkB inh -28.5.
CC(C)N(Cc1ccccc1)C(=O)COC(=O)c1cnc(Cl)c(Cl)c1 was read as CD40 NFkB inh 61.1*.
For CC[C@H]1C/C=C\C[C@H](CC)NC(=O)[C@@H](C)CC(=O)N1 the results were CD40 NFkB inh 6.1[25 µM].
OC[C@@H]1[C@H](c2ccc(/C=C/c3ccccc3)cc2)[C@@H]2CN(Cc3ccncc3)CCCCN12 was read as CD40 NFkB inh -26.8[25 µM].
Screening O=C(O)CCC(=O)Nc1ccc(Br)c(Cl)c1 returned CD40 NFkB inh 36.3*.
C[C@H]1CN([C@@H](C)CO)C(=O)c2c(c3ccccc3n2C)-c2ccccc2CO[C@@H]1CN(C)Cc1ccc(-c2ccccc2)cc1 was read as CD40 NFkB inh -0.5.
For O=C(CCCCC(=O)OC1CCCCC1)OC1CCCCC1 the results were CD40 NFkB inh -10.3.
Screening CCCn1c(=O)c2ccccc2n2c(SCCOc3ccccc3)nnc12 returned CD40 NFkB inh -3.0.
C[C@H](CO)N1C[C@H](C)[C@@H](CN(C)Cc2ccncc2)Oc2ccc(NS(=O)(=O)c3ccc(F)cc3)cc2CC1=O was read as CD40 NFkB inh 0.1[25 µM].
Screening Cc1ccc(NC(=O)c2ccc3c(c2)NC(=O)CS3)nc1 returned CD40 NFkB inh -23.1.
For C[C@@H]1CN([C@@H](C)CO)C(=O)c2cccc(NC(=O)Nc3ccc(F)cc3)c2O[C@@H]1CN(C)S(=O)(=O)c1ccc(Cl)cc1 the results were CD40 NFkB inh 10.3[25 µM].
Screening O=C(O)C[C@@H]1C=C[C@H](NC(=O)Nc2cc(F)ccc2F)[C@@H](CO)O1 returned CD40 NFkB inh 4.9[25 µM].
Screening CS(=O)(=O)c1ccc(Cl)c(C(=O)OCC(=O)NC2CCCCCCC2)c1 returned CD40 NFkB inh 20.6.
For Fc1ccc(CN2[C@@H]3CN(CC(F)(F)F)C[C@H]2C3c2ccc(Br)cc2)cc1 (stereo partly specified) the results were CD40 NFkB inh 7.1.
For COc1cccc(-c2ccc(C3[C@@H]4CN(Cc5cccc(F)c5)C[C@H]3N4)cc2)c1 (stereo partly specified) the results were CD40 NFkB inh 60.3*!.
CC(C)NC(=O)Nc1cccc2c1O[C@@H](CN(C)S(C)(=O)=O)[C@@H](C)CN(C)C2=O was read as CD40 NFkB inh -44.2.
Screening C[C@@H]1CN([C@@H](C)CO)C(=O)c2cc(NC(=O)Nc3ccccc3)ccc2O[C@@H](C)CCCCO[C@@H]1CN(C)C(=O)Nc1ccccc1 returned CD40 NFkB inh 0.1[25 µM].
Screening Cc1ccc(S(=O)(=O)N(C)C[C@H]2OCCCC[C@@H](C)Oc3ccc(NS(=O)(=O)c4ccc(Cl)cc4)cc3C(=O)N([C@@H](C)CO)C[C@@H]2C)cc1 returned CD40 NFkB inh 16.2.
Screening CN1C[C@H]2[C@@H](c3ccccc31)[C@H](CO)N2Cc1ccccc1F returned CD40 NFkB inh -1.3[25 µM].
CC(C)CN(C(=O)COC(=O)c1cnc(Cl)c(Cl)c1)c1c(N)n(Cc2ccccc2)c(=O)[nH]c1=O was read as CD40 NFkB inh 41.5.
`CC(=O)N1[C@H](CO)[C@H](c2ccc(C3=CCCCC3)cc2)[C@@H]1CNC(=O)CC1CC1` gave CD40 NFkB inh -0.7.
Cc1ccc(S(=O)(=O)c2ccc([N+](=O)[O-])o2)cc1 was read as CD40 NFkB inh 109.3*.
Screening C[C@@H]1CN([C@@H](C)CO)C(=O)c2cc(NC(=O)Nc3ccc(F)cc3)ccc2O[C@@H]1CN(C)S(=O)(=O)c1ccc(Cl)cc1 returned CD40 NFkB inh 14.5.
For CCS(=O)(=O)N1CC2(CN(Cc3ccc4c(c3)OCO4)[C@@H](CO)c3c2c2ccc(OC)cc2n3C)C1 the results were CD40 NFkB inh 13.3[25 µM].
`C[C@@H](NC(=O)N(C)C[C@@H]1OCc2ccccc2-c2c(n(C)c3ccccc23)C(=O)N([C@@H](C)CO)C[C@@H]1C)c1ccccc1` gave CD40 NFkB inh 2.5.
Cc1ccc(C2(C)NC(=O)N(CC(=O)Nc3cccnc3Cl)C2=O)cc1 (stereo unspecified) was read as CD40 NFkB inh 25.5*.
For CN1c2ccc(-c3cccc(F)c3)cc2[C@H]2[C@H](CCN2C(=O)C2CC2)[C@H]1CO the results were CD40 NFkB inh 52.8*.
Screening Cc1ccccc1S(=O)(=O)/N=C(/Nc1nc2ccccc2s1)c1ccccc1 returned CD40 NFkB inh -78.1.
COc1ccc(C(=O)Nc2cccc(OC(=O)c3ccco3)c2)cc1 was read as CD40 NFkB inh -26.0.
Screening C[C@@H]1CN([C@H](C)CO)C(=O)Cc2cc(NS(=O)(=O)c3ccc(F)cc3)ccc2O[C@H]1CN(C)Cc1ccncc1 returned CD40 NFkB inh 5.2[25 µM].
For COCC(=O)Nc1ccc2c(c1)[C@@H]1C[C@@H](CC(=O)N3CCOCC3)O[C@H](CO)[C@@H]1O2 the results were CD40 NFkB inh 1.3[25 µM].
CN(C)C(=O)c1cccc(-c2ccccc2[C@@H]2[C@@H](C#N)N(C(=O)C3CC3)[C@H]2CO)c1 was read as CD40 NFkB inh -31.2[25 µM].
CO[C@H]1CC[C@H]2CCN(C)C(=O)[C@H](C)N(C)C(=O)c3cccc(C#N)c3OC[C@H]1O2 was read as CD40 NFkB inh -8.1[25 µM].
For CC(C)NC(=O)Nc1ccc2c(c1)C(=O)N(C)C[C@@H](C)[C@@H](CN(C)C)O2 the results were CD40 NFkB inh 11.2.
For O=C(C1CCOCC1)N1CC(=O)N2[C@H](C1)[C@@H](c1ccc(C#CCc3ccccc3)cc1)[C@@H]2CO the results were CD40 NFkB inh 58.3*[25 µM].
Screening COc1cccc(-c2ccc3c(c2)[C@H]2[C@H](CCN2C(=O)c2ccc(F)cc2)[C@H](CO)N3)c1 returned CD40 NFkB inh -34.4[25 µM].
CCCN1[C@@H]2c3ccc(C4=CCCCC4)c(=O)n3C[C@H]1[C@H](CO)[C@H]2C(=O)Nc1ccccc1 was read as CD40 NFkB inh 5.5[25 µM].
Screening COc1ccc(S(=O)(=O)N2C[C@H](O)COC[C@H]3O[C@H](CC(=O)N[C@@H]4CCN(Cc5ccccc5)C4)CC[C@@H]32)cc1 returned CD40 NFkB inh 2.6[25 µM].
NC(=S)NN=Cc1nccc2c(C(F)(F)C(F)(F)C(F)(F)F)cccc12 was read as CD40 NFkB inh 31.2.
Screening O=C(OCC(=O)N1CCCC1=O)c1cc(S(=O)(=O)N2CCOCC2)ccc1F returned CD40 NFkB inh 12.7.
`CCCNC(=O)N1[C@@H](C#N)[C@H](c2ccc(-c3cccc(OC)c3)cc2)[C@@H]1CO` gave CD40 NFkB inh 50.7*[25 µM].
C[C@@H](NC(=O)C[C@@H]1C=C[C@H](NS(=O)(=O)c2cccc(F)c2)[C@H](CO)O1)c1ccccc1 was read as CD40 NFkB inh -1.3[25 µM].
`CCCNC(=O)N1[C@H](C#N)[C@H](c2ccc(C3=CCCCC3)cc2)[C@@H]1CO` gave CD40 NFkB inh 61.0*[25 µM].
CCCCC[C@H](O)/C=C/[C@@H]1[C@@H](C/C=C\CCCC(=O)O)[C@H]2CO[C@@H]1C2 was read as CD40 NFkB inh 15.3.
For CCC(=O)N1CC(=O)N2[C@H](CO)[C@@H](c3ccc(-c4ccc(C#N)cc4)cc3)[C@@H]2C1 the results were CD40 NFkB inh 9.7[25 µM].
For Cc1ccnc(NC(c2cccnc2)c2ccc3cccnc3c2O)c1 (stereo unspecified) the results were CD40 NFkB inh -33.0.
O=C(/C=C/c1ccccc1)CCN1CCOCC1 was read as CD40 NFkB inh -7.2.
`O=C(Nc1cccc(Cl)c1)N1C[C@@H]2[C@H](c3ccccc31)[C@@H](CO)N2C(=O)C1CCCC1` gave CD40 NFkB inh 13.9[25 µM].
